Screening data (PubChem BioAssay)
An excerpt weighted towards active compounds, which were near 4.8% of everything screened.
Hsp70 act: Hsp70 transcriptional activation, primary screen; HeLa Hsp70 promoter luciferase reporter, luminescence; scaled: vehicle 0, proteasome-inhibitor control 100%; activation, % at 10 µM; 0.04% of 200,000 active; AID 1203;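 active = activation above the mean across all tested compounds plus 3 SD, cutoff set per campaign, cut at about 5.5% in these data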
Wee1 degr inh: human Wee1 degradation inhibition, primary screen; 1.2% of 220,000 active; P30291; AID 1321; reporter increase, % at 5 µM; HeLa Luc-Wee1K328M stability, luciferase luminescence; 100% = proteasome inhibitor MG132 effect;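 active = activation above the mean of all tested compounds plus 3 SD, set per screening run, cut at about 8.8% in these data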;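 note: cells exposed to compound for 20 h before luminescence read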
Target sequence (P30291 whole entry K328M): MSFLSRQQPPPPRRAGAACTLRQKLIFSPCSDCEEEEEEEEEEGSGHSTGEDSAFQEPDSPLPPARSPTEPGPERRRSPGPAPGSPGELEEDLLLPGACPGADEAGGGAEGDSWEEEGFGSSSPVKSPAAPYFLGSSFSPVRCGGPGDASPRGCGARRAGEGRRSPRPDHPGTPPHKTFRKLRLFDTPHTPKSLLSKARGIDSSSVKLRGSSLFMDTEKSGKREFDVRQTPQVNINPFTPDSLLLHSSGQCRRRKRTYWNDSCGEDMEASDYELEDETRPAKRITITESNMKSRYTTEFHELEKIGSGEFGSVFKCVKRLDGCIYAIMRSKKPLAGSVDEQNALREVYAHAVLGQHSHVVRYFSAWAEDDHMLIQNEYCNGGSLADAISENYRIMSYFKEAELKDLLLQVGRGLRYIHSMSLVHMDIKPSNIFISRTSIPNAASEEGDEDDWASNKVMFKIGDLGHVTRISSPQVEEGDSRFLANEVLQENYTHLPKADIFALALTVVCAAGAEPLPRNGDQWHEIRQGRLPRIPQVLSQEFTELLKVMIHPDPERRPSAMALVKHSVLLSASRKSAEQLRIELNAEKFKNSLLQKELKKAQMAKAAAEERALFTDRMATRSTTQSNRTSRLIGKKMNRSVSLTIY
STAT1 act: activators of IFN-gamma induced STAT1 signaling | 2.6% of 200,000 active | AID 932 | activation (% of control), % at 5.5 µM | NIH 3T3 STAT1-luciferase reporter, luminescence; 100% = IFN-gamma alone, no compound;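 active = activation above the screen-wide mean activation plus 3 SD, cut at about 130% in these data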
APP transl inh: APP translation inhibition | SH-SY5Y APP 5'UTR-luciferase reporter, luminescence | inhibition, % at 2 µM | 0.82% of 190,000 active;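 active = inhibition above a set limit, derived from the sample mean plus 3 SD, cut at about 45% in these data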
NF-kB neuron act: compounds increasing NF-kB expression in human neuronal cells; NF-kB reporter expression; active compounds read high; fold change at 12.5 µM; 1.6% of 190,000 active; in the data active = fold change above about 3.3
APP 5'UTR act: APP 5'UTR luciferase reporter activation; activation, % at 2 µM; SH-SY5Y APP 5'UTR luciferase reporter, luminescence; zero percent = DMSO vehicle wells; 1% of 190,000 active; AID 1276;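 active = activation above a set limit, based on mean plus 3 SD of controls, cut at about 140% in these data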
Numbers stand for hits; n = inactive; x = no result shown.

SMILES | Hsp70 act | Wee1 degr inh | STAT1 act | APP transl inh | NF-kB neuron act | APP 5'UTR act
Cc1cccnc1Nc1nc(-c2ccc(O)cc2O)cs1 | n | n | n | n | 3.9 | n
O=C(/C=C\c1ccccc1OC(=O)c1ccccc1F)c1cc2ccccc2o1 | n | n | n | n | 4.3 | n
NC(=O)c1ccc(-c2ncc(-c3ccccc3)o2)cc1 | n | n | n | n | 12 | n
COC(=O)c1ccc(Oc2cc(C)nc(Cl)n2)cc1 | n | n | n | n | n | n
CCc1nc(C)ccc1OCC(=O)NCCCN(C)C | n | n | n | n | n | n
Cc1ccc2nc(N3C(=O)C(O)=C(C(=O)c4ccc(C)o4)C3c3cccc(O)c3)sc2c1 (configuration not stated) | n | n | n | n | n | n
COc1ccc(N2CCN(C(CNC(=O)C(=O)NCc3cccnc3)c3ccco3)CC2)cc1 (configuration not stated) | n | n | n | n | n | n
O=C(N/C(=C/c1ccccc1Cl)C(=O)N1CCCC1)c1ccccc1 | n | n | n | n | n | n
Cc1cc(C)c2nc(NNC(=O)c3ccc(S(=O)(=O)N4CCc5ccccc5C4)cc3)sc2c1 | n | n | n | n | n | n
CC[N+](CC)(CC)CC(=O)Nc1ccc(SC(F)F)cc1 | n | n | n | n | n | n
O=C(CN1CCCC1=O)NC1(C(F)(F)F)NC(=O)N(Cc2ccccc2)C1=O (configuration not stated) | n | n | n | n | n | n
CCOc1ccc(C2=NNC(c3cccs3)=Nc3ccc(OC)cc32)cc1 | n | n | n | n | 6.43 | n
CCOC(=O)c1cc(-c2ccccc2)n(CC(=O)O)c1C | n | n | n | n | n | n
C(=N\NC1=Nc2cccc3cccc1c23)/c1ccccn1 | n | n | 182 | n | 6.2 | n
COC(=O)c1cccc(NC(=O)c2cccc(OC)c2)c1 | n | n | 131 | n | n | n
O=C(Oc1c(CN2CCOCC2)cc(Cl)c2cccnc12)c1ccc(F)cc1 | n | n | n | n | 7.6 | n
COc1ccc(CN=CC2=C(O)CC(C)(C)CC2=O)cc1 | n | n | n | n | n | n
Cc1ccc(/C=N/NC(=O)c2cc(-c3cccnc3)nc3ccccc23)cc1 | n | n | n | 68 | n | n
O=C(Nc1ccc(N2CCCCC2)cc1)c1ccc2c(c1)OCCO2 | n | n | 133 | n | 3.8 | 135
S=C(NCc1ccncc1)NC1CCCC1 | n | n | n | n | n | n
COc1ccc(-c2cn3cc(C)ccc3n2)cc1F | n | n | n | n | n | 147
COC(=O)CCC(=O)Nc1ccc(C)cc1OC(=O)CCC(=O)OC | n | n | n | n | n | n
COc1ccc(C(=O)Nc2cc(C(=O)NCCc3ccccc3)ccc2Cl)cc1 | n | n | n | n | n | n
Cc1cccc(Nc2c(F)c(F)c(F)c(F)c2C(=O)O)c1 | n | n | n | n | n | n
Cc1nc(C(F)(F)F)c(C(=O)N/N=C(\N)c2ccccn2)s1 | n | n | n | 56.6 | n | n
SMILES | Hsp70 act | Wee1 degr inh | STAT1 act | APP transl inh | NF-kB neuron act | APP 5'UTR act
CCOc1cc(-c2ccc(N)c(OCC)c2)ccc1N | n | n | n | n | n | n
Cc1cc(C(=O)CN2C(=O)NC(C)(CC(C)C)C2=O)c(C)n1-c1ccc2c(c1)OCO2 (configuration not stated) | n | n | n | n | n | n
Cc1cccc(-c2nsc(SCC(=O)Nc3nccs3)n2)c1 | n | n | n | n | n | n
Cc1ccccc1-c1nc(-c2ccccn2)no1 | n | n | n | n | n | n
Cc1ccc(/C=N/NC(=O)c2nn(C)cc2Cl)cc1 | n | n | 128.9 | n | n | n
O=C(CSc1nnnn1-c1cccc2ccccc12)NC(C(=O)O)(c1ccccc1)c1ccccc1 | n | n | n | n | n | n
CC(C)Sc1ncnc2c1oc1ccccc12 | n | n | n | n | n | n
CCc1ccc(NC(=O)c2cnc3n(c2=O)CCS3)cc1 | n | n | 131 | n | n | n
NNC(=O)c1cccc(COc2ccccc2Br)c1 | n | n | n | n | n | 173
CCOC(=O)Cn1nc(-c2ccccc2)nc1-c1ccccc1 | n | n | n | n | n | n
COc1ccc(-c2nc(C#N)c(N3CCCCCC3)o2)cc1 | n | n | n | n | n | n
c1ccc(-c2noc(CC3CCCCC3)n2)cc1 | n | n | 136 | n | n | n
